Source: PubChem BioAssay AID605 (National Center for Advancing Translational Sciences (NCATS), 2007)
Hit rate of the full screen: of about 71,000 compounds, about 35 (0.05%) were called active. The call rests on the fitted dose curve; in most records, active means well fitted curve in the direction sought with a large enough effect; inconclusive means small, poorly fitted or top-dose-only effect, or effect the other way; inactive means flat fitted curve, though single readings scatter. Not all results are given here.

Molecular target: tRNA threonylcarbamoyladenosine biosynthesis protein TsaE (Escherichia coli (strain K12)) (UniProt P0AF67)
Assay: qHTS Assay for Inhibitors of YjeE
Settings: purified YjeE enzyme, qHTS inhibition assay
Method: NIH Molecular Libraries Screening Centers Network [MLSCN]
NIH Chemical Genomics Center [NCGC]
Assay Provider: Eric Brown, McMaster University
YjeE is an essential E.coli protein of unknown function that binds adenosine diphosphate (ADP). A complex of YjeE and BODIPY Texas Red-labeled ADP probe (Invitrogen, catalog number A22359) is incubated with library members. Inhibitors of YjeE-ADP binding are detected by a decrease in the fluorescence polarization (FP) of the fluorophore. Purified YjeE was supplied by Chand Mangat and Eric Brown, McMaster University.
NCGC Assay Protocol Summary:
2 uM probe/10 uM YjeE in columns 1, 2, 5-48. Titration of ADP control (from 40 mM, then 1:2) pin-transferred to top half of column 2. Column 1 and bottom half of column 2 are neutral.
Two and a half uL of reagents were dispensed to 1536-well Greiner black plates. Compounds and controls (20 nL) were transferred via Kalypsys PinTool. The plates were incubated for 15 min at room temperature, and then read on ViewLux (Perkin-Elmer) High-throughput CCD imager using BODIPY polarization filter set and 30 seconds exposure time. During dispense, reagent bottle was kept submerged into 4 deg C water bath and all liquid lines were covered with aluminum foil to minimize probe and protein degradation.
Keywords: NIH Roadmap, MLSCN, MLI, MLSMR, qHTS, NCGC, YjeE

outcome, inactive:
Oc1ccc(O)c2c(O)cccc12, Cc1ccc(S(=O)(=O)NC(=O)N2CCCC(C)(C)C2)cc1, C=CCOC(=O)COCCC(C)C, CCC1=C/C(=C\c2ccc3c(c2)OCO3)C(=O)S1, COC(=O)N1CCC[C@@]2(CCN(C(=O)NC(C)C)C2)C1, O=S(=O)(NCc1ccccc1Cl)c1cnc[nH]1, CCCCn1c(SCC(=O)N2CCC(C(=O)OCC)CC2)nc2cc(S(N)(=O)=O)ccc21, CCCC(Cl)CCCC(Cl)CCC(Cl)CCC(Cl)CCC(Cl)CCCC(Cl)CCC (stereo not given), Nc1ccccc1N, N[C@@H](C(=O)O)c1ccc(P(=O)(O)O)cc1, CC(=O)OC(C(=O)NCCc1ccccc1)c1cccnc1 (stereo not given), COCc1[nH]nc2c1C(C1C=CCCC1)C(C#N)=C(N)O2 (stereo not given), O=C(c1csnn1)N1CCC[C@@]2(CCN(Cc3nccs3)C2)C1, COc1cc(Cl)c(C)cc1NC(=O)CSc1nnc(-c2ccco2)n1CC(C)C, O=C(Nc1cccc(F)c1)N1CC2(CCN(C(=O)c3csnn3)CC2)C1, Cc1cccc(CNc2cc(-c3ccccc3Cl)ncn2)c1, COC(=O)[C@@H]1[C@H]2C[C@H]3c4[nH]c5cc(OC)ccc5c4CCN3C[C@@H]2C[C@@H](OC(=O)c2cc(OC)c(OC)c(OC)c2)[C@@H]1OC, CCOc1ccccc1NC(=O)C1CCN(S(=O)(=O)c2c(C)nn(C)c2C)CC1, C=CCN1C(=O)C(O)(CC(=O)c2ccc(Cl)cc2)c2ccccc21 (stereo not given), CS(=O)(=O)N1CCCC(C(=O)N2CCOCC2)C1 (stereo not given), Clc1ccccc1-c1cc(NCCN2CCOCC2)ncn1, CCc1cc2c(=O)c(-c3ccon3)c(N)oc2cc1OC, CCn1c(SCC(=O)Nc2cc(C)ccc2C)nnc1-c1cnccn1, CC1=C(C(=O)OCc2ccccc2)C(c2ccc(C(F)(F)F)cc2)NC(=O)N1CCCCCC(=O)O (stereo not given), COC(=O)[C@@]1(C)C=C[C@@H](Cc2ccccc2)N1C(C)=O, O=C(Cn1cc(C(=O)c2cccs2)c2ccccc21)NCc1cccs1, O=C(c1cnccn1)N1CCC[C@@]2(CCN(Cc3ccncc3)C2)C1, COC(=O)CCCCCN1C(=O)NC(c2ccc(-c3ccccc3)cc2)C(C(=O)OCc2ccccc2)=C1C (stereo not given), Cc1ccc(Br)cc1, O=C1CC(N2CCN(C(c3ccccc3)c3ccccc3)CC2)C(=O)N1 (stereo not given), CCOc1ccc(C(=O)N(Cc2ccc(N(C)C)cc2)C2CCS(=O)(=O)C2)cc1 (stereo not given), C/C(=C\C(=O)c1ccccc1)Nc1cccc(O)c1, Cc1cc2nc3c(=O)[nH]c(=O)nc-3n(C[C@H](O)[C@H](O)[C@H](O)CO)c2cc1C, O=C(O)c1ccc(C(=O)c2ccccc2C(=O)O)cc1C(=O)O, Cc1ccc(-c2c3c(=O)n(C)c(=O)n(C)c3cn2-n2cnnc2)cc1, C=CC(=O)OCCOCCOCCOCCOC(=O)C=C, CCOc1ccc2c(c1)cc(CN(C(=O)CC)C1CCCCC1)c1nnnn12, Cc1nc2cnc(N3CCNCC3)nc2n(Cc2ccc(F)cc2)c1=O, COc1ccc2c(=O)cc(-c3ccccc3)oc2c1O, C=CCn1c(SCc2csc(C)n2)nc2scc(-c3ccc(C)o3)c2c1=O, C=CC(=C)CCC=C(C)C, Cc1ccc(NC(=O)N2CCC(C(=O)NCc3ccc(F)cc3)CC2)cc1, O=C(NCc1ccccc1)[C@H]1C[C@@H]1[C@H](NP(=O)(c1ccccc1)c1ccccc1)c1ccccc1, O=C1C(c2[nH]c3ccccc3c2O)=Nc2ccccc21, COc1c(C)c2c(c(O)c1C/C=C(\C)CCC(=O)O)C(=O)OC2, Fc1ccc2nc(-c3ccccc3)nc(SCc3nnc(-c4ccccc4)o3)c2c1, Cc1cc(Cl)ccc1OCC(=O)Oc1c(Cl)c(Cl)c(Cl)c(Cl)c1Cl, CCN(CC)CCCCn1c(-c2ccccc2)nc2c(N3CCOCC3)nc(C)nc21, CCNC(=O)CCc1nc(-c2ccc(C(C)(C)C)cc2)no1, c1cncc(CNc2ccnc(-c3ccc4c(c3)OCO4)n2)c1, Cc1cc(C)c2c(c1)c(C)cc1nnc(SCC(=O)NCc3ccco3)n12, Cc1ccc(-c2noc(-c3ccccc3C(=O)NCC3CCCO3)n2)cc1 (stereo not given), c1ccc2c(c1)-c1ccccc1C2N1CC2CCC(CC2)C1, CCC(=O)Nc1ccc(C(=O)Nc2ccc3c(c2)C(=O)N(CC2CCCO2)C3=O)cc1 (stereo not given), CSCC[C@H](NC(=O)NCc1cccs1)C(=O)O, Cc1cccn2c(=O)c3cc(C(=O)N4COCC4(C)C)n(C)c3nc12, CCC[C@@H]1C[C@@]1(CCC)[C@@H](NC(=O)c1ccccc1)c1ccc(C(=O)OC)cc1, Cc1nc(CNS(=O)(=O)c2ccc(Oc3ccccc3)cc2)cs1, O=C(c1csnn1)N1CCC2(CCN(Cc3nccs3)CC2)CC1, CC1(C)CCCC2=C1CC1C(=O)N(c3ccccc3)C(=O)C1C2 (stereo not given), COc1ccc(-c2cc(C(=O)NC(C(=O)O)C(C)C)c(C)o2)cc1OC (stereo not given), Cc1ccc(-c2nnn(CC(=O)N(CCO)C(C(=O)NC(C)(C)C)c3ccncc3)n2)cc1 (stereo not given), Cc1ccc(NC(=O)CCNS(=O)(=O)c2ccc3c(c2)oc(=O)n3C)cc1C, CCC/C=C(\CCC)C(NC(=O)Cc1ccccc1)c1ccc(C(=O)OC)cc1 (stereo not given), O=C1CC(c2cccc(Br)c2)C2=C(CCCC2=O)N1 (stereo not given), COc1ccc(-c2nc3cnc(Oc4ccccc4)nc3n(Cc3cccs3)c2=O)cc1, Oc1c(CN2CCOCC2)ccc(CN2CCOCC2)c1O, CC(=O)CSc1nnc(CSc2ncccn2)n1C1CCCCC1, CCN1CCN(C(=O)CN(C)S(=O)(=O)c2ccc(OC)cc2)CC1, CCOc1ccc(S(=O)(=O)n2ccnc2)c2ccccc12
